Measured values from PubChem BioAssay (NCI).
Values joined by “and” are separate entries in the source; they are usually repeats but may differ in a detail not shown here. Identical values can stand only once. The panel holds about 83,000 compounds, 20% with a hit somewhere; the sample as a whole holds those more often.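 Percent growth is the endpoint: 0 to 100 indicates growth inhibition (40 means 60% inhibition), 0 means no net growth, and negative values indicate cell death.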 Active and inactive are the calls of the source. The calls were made as follows: active = growth percent below 10; inactive = the rest.

Each compound was assayed on A498 renal (assay: NCI-60 one-dose screen, 48 h (100 = growth as untreated, 0 = no growth, -100 = all killed)). Conditions: 10 µM unless noted.

Compound | growth
CCCCC1=C(Br)C(=O)c2nc(C)ccc2C1=O | 93.8% (inactive)
Nc1ncc(-c2ccc3ncnc(N4CCc5ccc(Cl)cc54)c3c2)cc1C(F)(F)F | -62.5% (active)
COc1ccc(-c2nnc3n(C)c(=O)c4ccccc4n23)cc1O | 21.6% (inactive)

Same assay, conditions: 100 µM

Compound | growth
COc1ccc(C(=O)/C=C/c2ccc(OCc3cccc(C(F)(F)F)c3)c(OC)c2)cc1OC | -12.8% (active)
CCN(Cc1ccccc1)c1ccc(/C=C2\COc3ccccc3C2=O)cc1 | 40.2% (inactive)
COc1ccc(C(=O)/C=C/c2ccc(OCc3ccc(Cl)cc3)cc2)cc1OC | -33.3% (active)
CC(=O)/C=C/c1ccc(OCc2ccc(C(C)(C)C)cc2)cc1 | -94.2% (active)
O=C(/C=C/c1cccc(Oc2ccc(Cl)cc2)c1)c1ccccc1 | -95.3% (active)
CC(=O)/C=C/c1ccc(OCc2ccc(Cl)cc2)cc1 | 12.1% (inactive)
CC(=O)/C=C/c1ccc(N(CCO)Cc2ccc(C(C)(C)C)cc2)cc1 | -98.3% (active)
CC(=O)/C=C/c1ccc(N(C)Cc2ccc(C(C)(C)C)cc2)cc1 | -95.6% (active)

The compounds below were run on CCRF-CEM leukemia in the same assay as above. Conditions: 10 µM.

Compound | growth
COc1ccc(C(=O)/C=C/c2ccc(OCc3cccc(C(F)(F)F)c3)c(OC)c2)cc1OC | 51.1% (inactive)
CCN(Cc1ccccc1)c1ccc(/C=C2\COc3ccccc3C2=O)cc1 | 104% (inactive)
CC(=O)/C=C/c1ccc(OCc2ccc(Cl)cc2)cc1 | 86.8% (inactive)

Same assay, conditions: 10 µM unless noted

Compound | growth
CN(C)CCCn1c2nc(=O)[nH]c(=O)c-2nc2cc(Cl)c(Cl)cc21 | 45.6% (inactive)
C=C(CNCCc1ccc(O)cc1)[C@@H]1CC[C@]2(CO)CC[C@]3(C)[C@H](CC[C@@H]4[C@@]5(C)CCC(NCCc6ccc(O)cc6)C(C)(C)[C@@H]5CC[C@]43C)[C@@H]12 (stereo partly drawn) | -43.1% (active)
O=C1/C(=C/c2cn(-c3ccccc3)nc2-c2ccccc2)SC(=S)N1c1ccc(Cl)cc1 | 54% (inactive)
CCCNNC(=O)/C=C/c1ccc(CNCCc2c(C)[nH]c3ccccc23)cc1 | 27.6% [2.5 µM] (inactive)
C=CCNC(=O)Cc1c(-c2ccc(OC)cc2)oc2c(OC)c3c(c(OC)c12)OCO3 | 94.1% (inactive)
CC1=C2[C@@H](CC1)[C@]1(C)O[C@@](C(C)C)(C[C@H]1OC(=O)CO)[C@H]2OC(=O)C1CC1c1ccccc1 (stereo partly drawn) | 96.1% (inactive)
O=C([C@H]1C[C@H]1c1ccc(S(F)(F)(F)(F)F)cc1)N1CCN(c2cc(Cl)ccc2C(F)(F)F)CC1 | 96.4% (inactive)
O=C(Cc1ccc(F)cc1)c1ccccc1 | 88% (inactive)
COc1cc2cc(NCc3ccncc3)nc(C)c2cc1OC | 112% (inactive)
CN1Cn2c(ccc2C(F)(F)F)C(=O)CS1(=O)=O | 105% (inactive)
O=C1C=C(Nc2ccccc2)c2ncccc2C1=O | -29.9% (active)
C=C1C(=O)O[C@H]2[C@H]1CC/C(COC(=O)NCc1ccc(Cn3c(=O)sn(CCCI)c3=O)cc1)=C\CC[C@@]1(C)O[C@@H]21 | -9.69% (active)
COc1ccc(C(=O)/C=C/c2ccc(OCc3ccc(Cl)cc3)cc2)cc1OC | 73.4% [100 µM] (inactive)
COc1ccc(Cn2cc(C(=O)Nc3cccnc3Nc3ccccc3)nn2)cc1 | 108% (inactive)
CC(=O)/C=C/c1ccc(OCc2ccc(C(C)(C)C)cc2)cc1 | 28% [100 µM] (inactive)
NNCCc1ccccc1 | 90.9% (inactive) and 106% (inactive)
CCN(CC)CC#CCOC(=O)[C@]1(C)CCC[C@]2(C)c3ccc(C(C)C)cc3CC[C@@H]12 | 4.53% (active)

Compound | growth
COc1cc2c(cc1OCCCOC1=C=C=C(c3ccc4c(c3)c3cc(-c5ccc(OCCCOc6cc7c(cc6OC)C(=O)N6CCC[C@H]6C=N7)cc5)ccc3n4S(=O)(=O)c3ccc(C)cc3)C=C1)N=C[C@@H]1CCCN1C2=O | 40.3% (inactive)
O=C(CCl)N(O)c1ccc(/C=C/c2ccccc2)cc1 | -4.68% (active) and 10.3% (inactive)
COc1cc(/C=C/C(=O)c2ccc(NC(=O)CSc3nnc(-c4cc(-c5ccccc5)nc5ccccc45)n3-c3ccccc3)cc2)cc(OC)c1OC | 84.2% (inactive)
Nc1[nH]nc(Nc2ccccc2)c1-c1nc2ccccc2s1 | 8.45% (active)
O=C(/C=C/c1cccc(Oc2ccc(Cl)cc2)c1)c1ccccc1 | -10.5% [100 µM] (active)
C[C@]12CCc3c(ccc4cc(O)ccc34)[C@@H]1C[C@H](O)[C@@H]2O | 84.7% (inactive)
CC(=O)/C=C/c1ccc(N(CCO)Cc2ccc(C(C)(C)C)cc2)cc1 | -47.9% [100 µM] (active)
CC(=O)/C=C/c1ccc(N(C)Cc2ccc(C(C)(C)C)cc2)cc1 | -12.1% [100 µM] (active)
Cn1cc(-c2csc(-c3cn(CCOC(N)=O)c4ccccc34)n2)c2cccnc21 | 73.9% (inactive)
C=C(CN1CC=CCC1)[C@@H]1CC[C@]2(COC(C)=O)CC[C@]3(C)[C@H](CC[C@@H]4[C@@]5(C)CC[C@H](O)C(C)(C)[C@@H]5CC[C@]43C)[C@@H]12 | 85.4% (inactive)
C/C=C(/C)C(=O)O[C@@H]1CC(C)(C)CC2C34OC(=O)[C@@]21CC[C@@]3(C)[C@]1(C)CCC2C(C)(C)C(=O)CC[C@]2(C)C1C[C@@H]4Cl (stereo partly drawn) | 98.1% (inactive)
CC1=CC=C(NC(=O)/C=C/c2ccccc2)CC1Nc1nccc(-c2cccnc2)n1 (stereo not drawn) | 19.4% (inactive)
COc1ccc(-c2[nH]c3ccccc3c2-c2ccc(OC)cc2)cc1 | 9.28% (active)
CC[C@]12CN3CCc4c([nH]c5ccccc45)[C@@](C(=O)OC)(c4cc5c(cc4OC)N(C)[C@H]4[C@@](O)(C(=O)OC)[C@H](OC(C)=O)[C@]6(CC)C=CCN7CC[C@]54[C@@H]76)CC(C3)[C@H]1O2 (stereo partly drawn) | 5.37% (active)
CCCCC1=C(Br)C(=O)c2nc(C)ccc2C1=O | 30.9% (inactive)
Nc1ncc(-c2ccc3ncnc(N4CCc5ccc(Cl)cc54)c3c2)cc1C(F)(F)F | 21.6% (inactive)
COc1ccc(-c2nnc3n(C)c(=O)c4ccccc4n23)cc1O | 10.7% (inactive)
